# Experimental data reported in ChEMBL document CHEMBL3433997, “St. Jude Leishmania screening dataset” (2016).
# Target: Hexose transporter 1 (Plasmodium falciparum) (UniProt O97467)
# Test: ST_JUDE_LEISH: Cytotoxicity at 2uM final concentration against transgenic Leishmania Mexicana promastigotes LmPfHT that are glucose transport deficient and complemented with the Plasmodium falciparum hexose transporter. Activity is measured by DNA content using SYBR green in vitro
# Type: functional
row,SMILES,inhibition
1,Oc1ccc2ccccc2c1CNC1CCCCCC1,1.51%
2,CCN(CC)CCNc1ccnc2[nH]c3ccc(Cl)cc3c12,-0.21%
3,CC(C)c1ccc(CN(C)CCCCNC(=O)c2ccc(NC(=O)c3ccc(Cl)cc3)cc2)cc1,-0.96%
4,N#Cc1ccc2[nH]cc(CN3CCC4(CC3)CN(CCNCc3ccccc3)C(=O)CO4)c2c1,-0.73%
5,COc1cc(CN2CCC(CO)(Cc3cccc(C(F)(F)F)c3)CC2)c(Cl)cc1O,-1.69%
6,CCN(CC)CCCC(C)Nc1c(-c2ccc(C)cc2)cnc2ccccc12 (stereo not given),7.44%
7,Cc1cc(N(C)CCN(C)C)nc(Nc2ccc(Cl)cc2)n1,5.67%
8,COc1ccccc1N1CCN(CCCCNC(=O)c2ccc(NC(=O)c3ccc4ccccc4c3)cc2)CC1,1.01%
9,CCCN(CCC)CCCCC(C)Nc1c2ccc(Cl)cc2nc2ccc(OC)cc12 (stereo not given),8.65%
10,O=C(Nc1ccc(F)c([N+](=O)[O-])c1)Nc1cc(C(F)(F)F)ccc1Cl,7.68%
11,Cc1cc(NC(=O)NCCN2CCC(NS(=O)(=O)c3cccc(Br)c3)C2)c2ccccc2n1 (stereo not given),0.98%
12,O=C(CCc1cccc(O)c1)NCC(NCCCNc1cc(=O)c2ccccc2[nH]1)c1cc(Br)cc(Br)c1 (stereo not given),5.63%
13,COc1ccc(Cn2cncc2CN(CCC(C)C)C(=O)c2ccc(Cl)nc2Cl)cc1,2.14%
14,CCc1ccc(C2CCN(CCCCNC(=O)c3ccc(NC(=O)c4ccc(Cl)cc4)cc3)CC2)c(OCC(=O)OC)c1,1.79%
15,COc1ccc2nccc(N3CCN(CCNCc4ccc5c(n4)NC(=O)CS5)CC3)c2c1,0.73%
16,CN(C)CCOc1cc(NC(=O)Nc2ccc(-c3ccccc3)cc2Cl)ccc1I,0.57%
17,O=C(/C=C/c1ccc(Cl)c(Cl)c1)NCCCCCN1CCC(NC(=O)Nc2ccc(F)c(Cl)c2)CC1,4.82%
18,CCCCCCSc1nnc(COc2cccc3ccccc23)n1-c1ccc(OC)cc1,12.1%
19,CN1CCN(c2cc3c(cc2Cl)CCN3C(=O)Cc2ccc(Cl)c(NC(=O)Nc3cccc([N+](=O)[O-])c3)c2)CC1,-1.82%
20,CCOC(=O)/C(=N\OC(C(=O)OC(C)(C)C)c1ccccc1)c1csc(NC(c2ccccc2)(c2ccccc2)c2ccccc2)n1 (stereo not given),1.43%

row,SMILES,inhibition
1,Cc1sc2ccc(Cl)cc2c1S(=O)(=O)Nc1ccc2nccc(N3CC(C)NC(C)C3)c2c1 (stereo not given),4.16%
2,CCCC(C)Nc1nc(C)cc(N[C@@H](Cc2ccccc2)C(=O)NCCc2ccccc2)n1 (stereo not given in full),3.38%
3,c1nc2nc3c(c(Nc4ccc5c(c4)CCC5)n2n1)CCC3,-0.85%
4,COc1ccc(C2CCC(NCCCCNC(=O)c3ccc(NC(=O)c4ccc(Cl)cc4)cc3)CC2)cc1 (stereo not given),4.07%
5,CN1CCCC(CN2CCN(Cc3cccc(-c4ccc(-c5nc6cc(C(F)(F)F)ccc6[nH]5)cc4)c3)CC2)C1 (stereo not given),0.64%
6,COc1ccc(NC(=O)NC2CCN(CCCCCNC(=O)/C=C/c3ccc(Cl)c(Cl)c3)CC2)cc1,-0.81%
7,COc1cc(/C=C/C(=O)NC2CCC(N3CCC(c4ccccc4C)CC3)CC2)cc(OC)c1 (stereo not given),-0.16%
8,Nc1nccc2ccc(-c3ccc(NC(=O)Nc4cc(C(F)(F)F)ccc4F)cc3)cc12,4.94%
9,Cc1ccc(CCC(C)NCC(O)c2cccc(Cl)c2)cc1 (stereo not given),13.1%
10,COc1ccc(CNc2nccc3ccc(-c4ccc5nccn5c4)cc23)cc1,0.03%
11,COc1ccc(NC(=O)c2ccc(-c3nc(-c4ccccc4)cs3)cc2)cc1N1CCN(C)CC1,8.4%
12,CCCc1cc(N2CCC(N(CC)CC)C2)nc(Nc2ccc(OC)cc2)n1 (stereo not given),3.72%
13,O=C(NCCN1CCCC1)c1ccc(-c2ccc(-c3nc4ccccc4[nH]3)s2)cc1,-1.55%
14,COc1ccc(NC(=O)[C@H](Cc2ccccc2)Nc2cc(C)nc(NCCc3ccccn3)n2)cc1,5.3%
15,CCC(C)(C)c1ccc(OCC(O)CN2CCCCC2)c(C(C)(C)CC)c1 (stereo not given),15.2%
16,CN(C)c1ccc(C2c3[nH]cnc3CCN2C(=O)Nc2cccc([N+](=O)[O-])c2)cc1 (stereo not given),8.52%
17,Cc1cccc(Nc2nc(NCCCCN)nc3cc[nH]c(=O)c23)c1,6.97%
18,CN1CCN(c2ccnc3ccc(NC(=O)Nc4ccc(-c5ccncc5)c5ccccc45)cc23)CC1,0.39%
19,CCCN(Cc1ccc(C)cc1)Cc1cc(=O)c2cc(Cl)ccc2[nH]1,10.5%
20,CCCc1ccc(NC(=O)c2ccc(CN3CCCN(CC4CCCCC4)CC3)cc2)cc1,7.86%

# Target: Glucose transporter (Leishmania mexicana) (UniProt O61059)
# Test: ST_JUDE_LEISH: Cytotoxicity at 2uM final concentration against transgenic Leishmania Mexicana promastigotes LmGT2 that are glucose transport deficient and complemented with the L. Mexicana glucose transporter 2. Activity is measured by DNA content using SYBR green in vitro
# Type: functional
row,SMILES,inhibition
1,Oc1ccc2ccccc2c1CNC1CCCCCC1,1.96%
2,CCN(CC)CCNc1ccnc2[nH]c3ccc(Cl)cc3c12,-0.03%
3,CC(C)c1ccc(CN(C)CCCCNC(=O)c2ccc(NC(=O)c3ccc(Cl)cc3)cc2)cc1,-1.07%
4,N#Cc1ccc2[nH]cc(CN3CCC4(CC3)CN(CCNCc3ccccc3)C(=O)CO4)c2c1,5.02%
5,COc1cc(CN2CCC(CO)(Cc3cccc(C(F)(F)F)c3)CC2)c(Cl)cc1O,-0.81%
6,CCN(CC)CCCC(C)Nc1c(-c2ccc(C)cc2)cnc2ccccc12 (stereo not given),8.1%
7,Cc1cc(N(C)CCN(C)C)nc(Nc2ccc(Cl)cc2)n1,7.48%
8,COc1ccccc1N1CCN(CCCCNC(=O)c2ccc(NC(=O)c3ccc4ccccc4c3)cc2)CC1,-0.43%
9,CCCN(CCC)CCCCC(C)Nc1c2ccc(Cl)cc2nc2ccc(OC)cc12 (stereo not given),9.34%
10,O=C(Nc1ccc(F)c([N+](=O)[O-])c1)Nc1cc(C(F)(F)F)ccc1Cl,1.2%
11,Cc1cc(NC(=O)NCCN2CCC(NS(=O)(=O)c3cccc(Br)c3)C2)c2ccccc2n1 (stereo not given),0.42%
12,O=C(CCc1cccc(O)c1)NCC(NCCCNc1cc(=O)c2ccccc2[nH]1)c1cc(Br)cc(Br)c1 (stereo not given),6.84%
13,COc1ccc(Cn2cncc2CN(CCC(C)C)C(=O)c2ccc(Cl)nc2Cl)cc1,2.49%
14,CCc1ccc(C2CCN(CCCCNC(=O)c3ccc(NC(=O)c4ccc(Cl)cc4)cc3)CC2)c(OCC(=O)OC)c1,1.25%
15,COc1ccc2nccc(N3CCN(CCNCc4ccc5c(n4)NC(=O)CS5)CC3)c2c1,0.44%
16,CN(C)CCOc1cc(NC(=O)Nc2ccc(-c3ccccc3)cc2Cl)ccc1I,-2.09%
17,O=C(/C=C/c1ccc(Cl)c(Cl)c1)NCCCCCN1CCC(NC(=O)Nc2ccc(F)c(Cl)c2)CC1,6.8%
18,CCCCCCSc1nnc(COc2cccc3ccccc23)n1-c1ccc(OC)cc1,10.3%
19,CN1CCN(c2cc3c(cc2Cl)CCN3C(=O)Cc2ccc(Cl)c(NC(=O)Nc3cccc([N+](=O)[O-])c3)c2)CC1,1.55%
20,CCOC(=O)/C(=N\OC(C(=O)OC(C)(C)C)c1ccccc1)c1csc(NC(c2ccccc2)(c2ccccc2)c2ccccc2)n1 (stereo not given),0.99%

row,SMILES,inhibition
1,Cc1sc2ccc(Cl)cc2c1S(=O)(=O)Nc1ccc2nccc(N3CC(C)NC(C)C3)c2c1 (stereo not given),6.32%
2,CCCC(C)Nc1nc(C)cc(N[C@@H](Cc2ccccc2)C(=O)NCCc2ccccc2)n1 (stereo not given in full),-0.17%
3,c1nc2nc3c(c(Nc4ccc5c(c4)CCC5)n2n1)CCC3,1.24%
4,COc1ccc(C2CCC(NCCCCNC(=O)c3ccc(NC(=O)c4ccc(Cl)cc4)cc3)CC2)cc1 (stereo not given),4.39%
5,CN1CCCC(CN2CCN(Cc3cccc(-c4ccc(-c5nc6cc(C(F)(F)F)ccc6[nH]5)cc4)c3)CC2)C1 (stereo not given),1.86%
6,COc1ccc(NC(=O)NC2CCN(CCCCCNC(=O)/C=C/c3ccc(Cl)c(Cl)c3)CC2)cc1,-2.52%
7,COc1cc(/C=C/C(=O)NC2CCC(N3CCC(c4ccccc4C)CC3)CC2)cc(OC)c1 (stereo not given),0.77%
8,Nc1nccc2ccc(-c3ccc(NC(=O)Nc4cc(C(F)(F)F)ccc4F)cc3)cc12,-0.4%
9,Cc1ccc(CCC(C)NCC(O)c2cccc(Cl)c2)cc1 (stereo not given),11.1%
10,COc1ccc(CNc2nccc3ccc(-c4ccc5nccn5c4)cc23)cc1,-1.93%
11,COc1ccc(NC(=O)c2ccc(-c3nc(-c4ccccc4)cs3)cc2)cc1N1CCN(C)CC1,9.79%
12,CCCc1cc(N2CCC(N(CC)CC)C2)nc(Nc2ccc(OC)cc2)n1 (stereo not given),1.91%
13,O=C(NCCN1CCCC1)c1ccc(-c2ccc(-c3nc4ccccc4[nH]3)s2)cc1,0.42%
14,COc1ccc(NC(=O)[C@H](Cc2ccccc2)Nc2cc(C)nc(NCCc3ccccn3)n2)cc1,-0.86%
15,CCC(C)(C)c1ccc(OCC(O)CN2CCCCC2)c(C(C)(C)CC)c1 (stereo not given),13.2%
16,CN(C)c1ccc(C2c3[nH]cnc3CCN2C(=O)Nc2cccc([N+](=O)[O-])c2)cc1 (stereo not given),1.43%
17,Cc1cccc(Nc2nc(NCCCCN)nc3cc[nH]c(=O)c23)c1,4.49%
18,CN1CCN(c2ccnc3ccc(NC(=O)Nc4ccc(-c5ccncc5)c5ccccc45)cc23)CC1,5.81%
19,CCCN(Cc1ccc(C)cc1)Cc1cc(=O)c2cc(Cl)ccc2[nH]1,9.04%
20,CCCc1ccc(NC(=O)c2ccc(CN3CCCN(CC4CCCCC4)CC3)cc2)cc1,5.46%
